“And” between values parts separate entries of the source, which are not always exact repeats. Equal entries are not always repeated. Structures can show the parent of a compound that is named as a salt.
How the values were obtained:
Assay in all cases: cell viability relative to vehicle control; higher = less cytotoxic
Details in all cases: 10 µM
K562 = tested on: K562
Procedure, shortened: (§1)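 Four leukaemia lines, as CRISPR-edited mutant clones and isogenic wild-type clones, were tested against Selleck bioactive, kinase and epigenetic probe libraries after removal of identity-inconsistent compounds. Cells were exposed to a single 10 µM dose for 48 h, and CellTiter-Glo luminescence was then read. Viability was calculated relative to the on-plate vehicle control.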

MARIMO = tested on: MARIMO
Procedure, shortened: as §1

MOLM14 = tested on: MOLM14
Procedure, shortened: as §1

OCI-AML2 = tested on: OCI-AML2
Procedure, shortened: as §1

| Structure (SMILES) | cell viability (K562; SRSF2 genotype: SRSF2 P95H/wt) | cell viability (K562; SRSF2 genotype: SRSF2 wt/wt) [%] | cell viability (MARIMO; SRSF2 genotype: SRSF2 P95H/wt) [%] | cell viability (MARIMO; SRSF2 genotype: SRSF2 wt/wt) [%] | cell viability (MOLM14; SRSF2 genotype: SRSF2 P95H/wt) [%] | cell viability (MOLM14; SRSF2 genotype: SRSF2 wt/wt) [%] | cell viability (OCI-AML2; SRSF2 genotype: P95H/wt) [%] | cell viability (OCI-AML2; SRSF2 genotype: wt/wt) [%] |
| --- | --- | --- | --- | --- | --- | --- | --- | --- |
| Cc1cc(Nc2cc(N)ncn2)c(=O)n2c1C(=O)NC21CCCCC1 | 89.2% and 85.2% | 87.7 | 86 | 98.2 | 83.5 | 92 | 89 | 88.5 |
| O=C(Cn1ccnc1[N+](=O)[O-])NCc1ccccc1 [Benznidazole] | 96.1% and 92.1% | 95.9 | 96.6 | 92.8 | 97.1 | 99.4 | 103 | 100 |
| COC(=O)[C@H](O)[C@@H](NC(=O)c1ccccc1)c1ccccc1 | 108% and 104% | 107 | 108 | 103 | 98.1 | 106 | 104 | 110 |
| Cc1ccc(C)c(OCCCC(C)(C)C(=O)O)c1 [Gemfibrozil (Lopid)] | 108% and 109% | 108 | 107 | 106 | 106 | 109 | 106 | 110 |
| COC(=O)[C@H](Cc1ccccc1)NC(=O)[C@@H](N)CC(=O)O [Aspartame] | 101% and 92.2% | 91.6 | 102 | 101 | 98.8 | 97.1 | 93.6 | 92.1 |
| COc1ccc2cc(CCC(C)=O)ccc2c1 [Nabumetone] | 105% and 96.8% | 93.8 | 97.1 | 95.3 | 104 | 104 | 92.4 | 92.4 |
| O=C(c1ccc(F)c(F)c1Nc1ccc(I)cc1F)N1CC(O)([C@@H]2CCCCN2)C1 [Cobimetinib (GDC-0973, RG7420)] | 22.4% and 35.4% | 35.5 | 27.5 | 28.6 | 29.6 | 21.1 | 18.2 | 26.1 |
| COC(=O)/C=C/C(=O)OC [Dimethyl Fumarate] | 101% and 108% | 94.7 | 103 | 95.6 | 102 | 99.5 | 111 | 110 |
| COc1cc(C(=O)N2CCC(N3CCN(C)CC3)CC2)ccc1Nc1ncc2c(n1)N(C)c1ccccc1C(=O)N2C | 49.8% and 57.1% | 61.2 | 26.9 | 31.8 | 16.3 | 20.6 | 10.9 | 21.2 |
| Nc1nc(=S)c2ncn([C@H]3C[C@H](O)[C@@H](CO)O3)c2[nH]1 | 29.9% and 33.4% | 29.9 | 56.1 | 44.8 | 44.1 | 31.7 | 22.8 | 27.8 |
| OC[C@H]1O[C@@](CO)(OC[C@@]2(O[C@H]3O[C@H](CO)[C@@H](O)[C@H](O)[C@H]3O)O[C@H](CO)[C@@H](O)[C@@H]2O)[C@@H](O)[C@@H]1O [1-Kestose] | 118% and 105% | 110 | 105 | 99.2 | 99 | 110 | 106 | 112 |

Reference: the supplement of paper PMC10981050
